Results from the supplement of paper PMC9262897, “Low-cost anti-mycobacterial drug discovery using engineered E. coli” (Nature Communications, 2022).
Where a name gives a salt, the structure may show the parent alone. ± gives the standard deviation of the averaged measurements.

System: E. coli TESEC Alr+ wild-type control
Assay: growth (OD600 after 10 h); higher = more growth (less inhibition)
Settings: compound 0.1 mM; raw OD600 reference: median of DMSO wells 0.49, cell-free background 0.052
Method: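 TESEC Mtb Alr E. coli (ΔaraC ΔtolC ΔentC Δalr ΔdadX, arabinose-inducible Mtb Alr) or the Alr+ wild-type control strain, grown in defined M9-fructose medium without D-alanine in 96-well plates with Prestwick library compounds at 0.1 mM and 1% DMSO. Low Alr induction is 0.1 µM arabinose and high induction is 10 mM arabinose.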

SMILES	growth
CCCCC(O)c1ccccc1 (stereo not given) [Fenipentol]	0.542 ± 0.07
CCOC(=O)[C@H](CCc1ccccc1)N[C@@H](C)C(=O)N1Cc2ccccc2C[C@H]1C(=O)O [Quinapril HCl]	0.477 ± 0.15
COC(=O)CCc1ccc(OCC(O)CNC(C)C)cc1 (stereo not given) [Esmolol hydrochloride]	0.431 ± 0.019
CCc1oc2ccccc2c1C(=O)c1cc(Br)c(O)c(Br)c1 [Benzbromarone]	0.05037 ± 5.8e-05
Clc1ccc(COC(Cn2ccnc2)c2ccc(Cl)cc2Cl)cc1 (stereo not given) [Econazole nitrate]	0.056 ± 0.002
Cc1ccc2c(c1)c1c3n2CCNC3CCC1 (stereo not given) [Pirlindole mesylate]	0.485 ± 0.052
CN(C)CCC(c1ccc(Br)cc1)c1ccccn1 (stereo not given) [Brompheniramine maleate]	0.45 ± 0.043
CN(C)CCCN1c2ccccc2Sc2ccccc21 [Promazine hydrochloride]	0.523 ± 0.031
C=CCSCC1Nc2cc(Cl)c(S(N)(=O)=O)cc2S(=O)(=O)N1 (stereo not given) [Althiazide]	0.444 ± 0.049
CC(C)(Oc1ccc(Cl)cc1)C(=O)O [Clofibric acid]	0.547 ± 0.1
CC(CN(C)C)CN1c2ccccc2Sc2ccccc21 (stereo not given) [Trimeprazine tartrate]	0.526 ± 0.013
Cc1c(C)c2c(c(C)c1O)CCC(C)(C(=O)O)O2 (stereo not given) [Trolox]	0.579 ± 0.053
Cc1cccc(Nc2ccccc2C(=O)O)c1C [Mefenamic acid]	0.158 ± 0.011
CN(Cc1cnc2nc(N)nc(N)c2n1)c1ccc(C(=O)N[C@@H](CCC(=O)O)C(=O)O)cc1 (racemic) [Amethopterin (R,S)]	0.0999 ± 0.0032
CN(C)/N=N/c1[nH]cnc1C(N)=O [Dacarbazine]	0.51 ± 0.11
CC(=O)OCC(=O)[C@@]1(O)CC[C@H]2[C@@H]3CCC4=CC(=O)C=C[C@]4(C)[C@@]3(F)[C@@H](O)C[C@@]21C [Isoflupredone acetate]	0.422 ± 0.029
NS(=O)(=O)c1cc2c(cc1C(F)(F)F)NC(Cc1ccccc1)NS2(=O)=O (stereo not given) [Bendroflumethiazide]	0.487 ± 0.035
CNCCCC12CCC(c3ccccc31)c1ccccc12 [Maprotiline hydrochloride]	0.589 ± 0.072
Nc1ccc(S(=O)(=O)Nc2ccccn2)cc1 [Sulfapyridine]	0.449 ± 0.0039
NCCCC(O)(P(=O)(O)O)P(=O)(O)O [Alendronate sodium]	0.514 ± 0.051

SMILES	growth
CC(C[N+](C)(C)C)OC(N)=O (stereo not given) [Bethanechol chloride]	0.603 ± 0.0074
c1ccc(CC2=NCCN2)cc1 [Tolazoline hydrochloride]	0.493 ± 0.064
N=C(N)NC(=O)Cc1c(Cl)cccc1Cl [Guanfacine hydrochloride]	0.485 ± 0.018
CCc1cccc2c3c([nH]c12)C(CC)(CC(=O)O)OCC3 (stereo not given) [Etodolac]	0.415 ± 0.021
COc1cc2nc(N(C)CCCNC(=O)C3CCCO3)nc(N)c2cc1OC (stereo not given) [Alfuzosin hydrochloride]	0.462 ± 0.029
CCN(CC)CCNC(=O)c1cc(Br)c(N)cc1OC [Bromopride]	0.428 ± 0.011
COC(=O)C1=C(C)NC(C)=C(C(=O)OC(C)C)C1c1cccc2nonc12 (stereo not given) [Isradipine]	0.379 ± 0.0051
COc1ccc(-c2cc(=O)c3c(O)cc(O[C@@H]4O[C@H](CO[C@@H]5O[C@@H](C)[C@H](O)[C@@H](O)[C@H]5O)[C@@H](O)[C@H](O)[C@H]4O)cc3o2)cc1O [Diosmin]	0.578 ± 0.14
C[C@H](CCC(=O)O)[C@H]1CC[C@H]2[C@@H]3CC[C@@H]4C[C@H](O)CC[C@]4(C)[C@H]3CC[C@]12C [Lithocholic acid]	0.386 ± 0.047
CS(=O)(=O)OCCCCOS(C)(=O)=O [Busulfan]	0.445 ± 0.033
Cc1nc2ccccn2c(=O)c1CCN1CCC(C(=O)c2ccc(F)cc2)CC1 [Pirenperone]	0.469 ± 0.013
C=C1c2cccc(O)c2C(O)=C2C(=O)[C@]3(O)C(O)=C(C(N)=O)C(=O)[C@@H](N(C)C)[C@@H]3[C@@H](O)[C@H]12 [Methacycline hydrochloride]	0.0598 ± 0.0011
N#CC(c1ccc(Cl)cc1)c1c(Cl)cc(-n2ncc(=O)[nH]c2=O)cc1Cl (stereo not given) [Diclazuril]	0.156 ± 0.17
C#C[C@]1(O)CC[C@H]2[C@@H]3CCC4=CC(=O)CC[C@@H]4[C@H]3CC[C@@]21C [Norethindrone]	0.427 ± 0.016
CC(=O)[C@H]1CC[C@H]2[C@@H]3C=CC4=CC(=O)CC[C@@]4(C)[C@@H]3CC[C@]12C [Dydrogesterone]	0.318 ± 0.0089
CC/C(=C(/CC)c1ccc(O)cc1)c1ccc(O)cc1 [Diethylstilbestrol]	0.0495 ± 0.0011
O=C1[C@H](CC[C@H](O)c2ccc(F)cc2)[C@@H](c2ccc(O)cc2)N1c1ccc(F)cc1 [Ezetimibe]	0.0525 ± 0.0014
O=C1C(O)=C(O)C(=O)C(O)=C1O [Tetrahydroxy-1,4-quinone hydrate]	0.5 ± 0.021
O=C1NCCN1CCN1CCC(c2cn(-c3ccc(F)cc3)c3ccc(Cl)cc23)CC1 [Sertindole]	0.0474 ± 0.001
COc1cc(NS(=O)(=O)c2ccc(N)cc2)ncn1 [Sulfamonomethoxine]	0.596 ± 0.092
